In PubChem BioAssay AID1117319 (Southern Research Institute, 2015) one finds inhibition data, which are given here for 60 molecules.

Values joined by “and” are separate entries in the source; they are usually repeats but may differ in a detail not shown here. Equal entries are not always repeated. Hit rate of the full screen: of about 260,000 compounds, about 1,500 (0.58%) were called active. Not shown: some 5% with an inconclusive outcome. A selection follows. Results with a measured potency or affinity are listed apart. A number with no mark means an inactive call.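 How the source made its calls: active means inhibition above a set limit at one or more doses, reproduced on every date tested; inconclusive means results disagree between test dates, or hit never tested in dose response; inactive means the rest.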

The assay addresses Virion infectivity factor (Human immunodeficiency virus type 1 group M subtype B (isolate BH10)) + Virion infectivity factor (Human immunodeficiency virus type 1 group M subtype B (isolate BRU/LAI)) + Virion infectivity factor (Human immunodeficiency virus type 1 group M subtype B (isolate PCV12)) + Virion infectivity factor (Human immunodeficiency virus type 1 group M subtype B (isolate HXB2)) + DNA dC->dU-editing enzyme APOBEC-3G (Homo sapiens) (UniProt P69720+P69721+P69722+P69723+Q9HC16). Put plainly: HIV-1 Vif–A3G interaction blockers – biochemical, TR-FRET, GST-Vif 1-94, biotin-A3G peptide, dose response retest, primary screen (AID 1117319).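 Further: Vif residues 1-94 fused to GST binding biotinylated APOBEC3G peptide 110-148; 0% = full assay without inhibitor and 100% = GST in place of GST-Vif.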 Particulars: TR-FRET GST-Vif / biotin-A3G peptide binding; stronger effect = higher value. (In TR-FRET formats the signal depends on donor and acceptor labels being close together.)
A word on the inhibition: it is the drop in the measured response relative to a control, in per cent. Turning to `CCOC(CNC(=O)c1cccc([N+](=O)[O-])c1)OCC`, the inhibition is 8.25%. Take `O=C1CC(Sc2ncccc2C(=O)O)C(=O)N1` (stereo not given): the inhibition is 5.46%. The value for `Cc1cccc2c1NC(=O)C2(O)N1CCCC(C)C1` (stereo not given) was 7.4%.

On to `C/C(=N\Oc1cccc(F)n1)c1ccc(Cl)cc1Cl`, for which the inhibition is -2.41%. In the case of `O=C(CN1CCN(S(=O)(=O)c2ccc(Br)cc2)CC1)c1ccc(O)c(O)c1` it was 23.1%; in that of `CC(C)c1ccc(S(=O)(=O)N2CCN(CC(=O)c3ccc(O)c(O)c3)CC2)cc1`, 24.8%; in that of `CC1C/C(=C/c2ccccn2)C(=O)/C(=C/c2ccccn2)C1` (stereo not given), 19.4%. In the case of `CC(C)(C)C1C/C(=C/c2ccccn2)C(=O)/C(=C/c2ccccn2)C1` (stereo not given) it was 2.61%. The value for `CC1C/C(=C/c2ccncc2)C(=O)/C(=C/c2ccncc2)C1` (stereo not given) was 25.8%; that for `CCC1C/C(=C\c2cccnc2)C(=O)/C(=C/c2cccnc2)C1` (stereo not given) was 9.28%; that for `CC12CCCC(=O)C1CCC(=Cc1ccco1)C2=O` (stereo not given) was 2.03%. As to `COc1cc(/C=C2\CC(C(C)(C)C)C/C(=C\c3cc(OC)c(OC)c(OC)c3)C2=O)cc(OC)c1OC` (stereo not given), the inhibition is 2.75%.

For `CCC(NC(=O)NNC(N)=S)(C(F)(F)F)C(F)(F)F`, the inhibition is 2.24%. In the case of `CCOc1ccccc1N1CCN(C(=O)c2ccc(-c3ccc(OC(C)=O)cc3)cc2)CC1` it was -6.48%. The value for `Cc1cc(C)c(C(=O)CSc2nnc(C)s2)c(C)c1` was -3.21%; that for `CCOC(=O)C1C(=O)CC(C)(O)C(C(=O)OCC)C1c1cccc(OC(F)(F)C(F)F)c1` (stereo not given) was 1.49%; that for `Cc1cccc(OCc2nc(C#N)c(NCc3ccc4c(c3)OCO4)o2)c1` was 2.3%. Consider `C[C@H](NC(=O)c1ccco1)C(=O)OCC(=O)N1CC(=O)Nc2ccccc21`, for which the inhibition was 1.38%. In the case of `COc1ccccc1NC(=O)CN(c1ccccc1F)S(C)(=O)=O` it was 2.7%; in that of `Cc1ccc(S(=O)(=O)Nc2cccc(C(=O)N3CCN(c4ccccc4O)CC3)c2)cc1F`, -3.67%; in that of `COc1ncnc2c1ncn2CCCN(C)CCc1ccccn1`, 3.23%. With `Nc1nc(N)c2c(n1)CN(Cc1ccc(Cl)cc1)C2`, the inhibition is -2.69%.

As to `Cc1cccc(C(=O)N/N=C/c2cc(Br)c(Br)o2)c1`, the inhibition was 0.73%. Consider `Cc1ccc(C(=O)N/N=C\c2ccc(-c3ccc(Cl)cc3)o2)cn1`, for which the inhibition is 23.4%. In the case of `COC(=O)COc1ccc(S(=O)(=O)Nc2ccc3c(c2)OCCO3)cc1Cl` it was -0.68%. As to `COc1cccc(CNC(=O)CCS(=O)(=O)c2cccs2)c1`, the inhibition is -7.15%. The value for `COc1cccc(CNC(=O)CCCNS(=O)(=O)c2cccs2)c1` was 22.8%. Regarding `CC1(C)CC(=O)c2cc(OCC(=O)NCCCN3CCN(c4ccc(F)cc4)CC3)ccc2O1`, the inhibition is -7.66% and 5.99%.

On to `O=C(O)CN1C(=O)CNC1=O`, for which the inhibition was -0.07%. The value for `CC(=O)Nc1ccc(S(=O)(=O)NCC(=O)OCC(=O)NCc2ccco2)cc1` was 7.01%; that for `CCOC(=O)C1CCCN(C(=O)COC(=O)c2cc(=O)c3ccccc3o2)C1` (stereo not given) was 29.1%. Take `CC(C)n1cc(CN2CCCC(CNS(=O)(=O)c3cccc4cccnc34)C2)cn1` (stereo not given): the inhibition is 10.9%. The value for `COC(=O)c1cccc(-n2c(C)cc(/C=C3\SC(=O)NC3=O)c2C)c1` was 3.07%. The value for `Cc1nn(C)cc1/C=C1\SC(=S)NC1=O` was -1.22%. `Cc1cc(/C=C2\SC(N)=NC2=O)c(C)n1-c1ccccc1`: the inhibition is 19.3%.

As for `Cc1cc(/C=C2\SC(=S)NC2=O)c(C)n1C1CC1`, the inhibition is 30.7%. The value for `Cc1ccc(-n2c(C)cc(/C=C3\SC(=O)NC3=O)c2C)cc1` was -6.8%; that for `Cc1cc(/C=C2\SC(=S)NC2=O)c(C)n1-c1ccc(O)cc1` was 71.3%; that for `COc1cccc(CNC(=O)Cn2ncc3c(=O)oc4ccccc4c32)c1` was -6.25%.

As for `Cc1cccc(-n2ccc(=O)c(C(=O)O)n2)c1`, the inhibition was -11%. The value for `O=C(Nc1ccc(Cl)c(S(=O)(=O)N2CCOCC2)c1)c1ccccn1` was -0.06%; that for `O=C(O)CCCN1C(=O)C2C3CCC(C3)C2C1=O` (stereo not given) was 6.83%.

On to `Cc1cccc(C)c1-n1c(C)cc(/C=N\Nc2ccc([N+](=O)[O-])cn2)c1C`, for which the inhibition was 10.6%.

Turning to `Cc1ccccc1-n1c(C)cc(/C=N/Nc2ccc([N+](=O)[O-])cn2)c1C`, the inhibition is 6.93%. In the case of `Cc1ccc(-n2c(C)cc(/C=N/Nc3ccc([N+](=O)[O-])cn3)c2C)cc1` it was 12.6%; in that of `Cc1cc(/C=N/Nc2ccc([N+](=O)[O-])cn2)c(C)n1-c1ccccc1`, 6.45%; in that of `Cn1ncc(Cl)c1C(=O)NC(=S)Nc1sc2c(c1C#N)CCCCC2`, 1.11%. The value for `CC(=O)N(C1=C(O)c2ccccc2C(=O)C1=O)C1CCCCC1` was -2.6%.

In the case of `O=C(NCc1ccco1)c1cccnc1Cl`, the inhibition was 2.06%. In the case of `COc1cccc(NC(=O)Nc2cccs2)c1` it was 19.8%; in that of `COc1ccc(NC(=O)Nc2cccs2)cc1Cl`, 3.45%. Consider `CC[C@@H]1CCCCc2ccccc2[C@@H](C(=O)C[C@@H](O)CC(C)=O)OC1=O`, for which the inhibition is -2.17%. In the case of `CCCCCC(=O)Nc1cccc(C2=NOC3(C2)C[C@H](C(N)=O)N(C(=O)CCCCC)C3)c1` (stereo not given in full) it was 14.4%; in that of `C/C=C(\C)C(=O)Nc1cccc(C2=NOC3(C2)C[C@H](C(N)=O)N(C(=O)C(c2ccccc2)c2ccccc2)C3)c1` (stereo not given in full), 17.8%; in that of `CCC(=O)Nc1cccc(C2=NOC3(C2)C[C@@H](C(N)=O)N(C(=O)C(c2ccccc2)c2ccccc2)C3)c1` (stereo not given in full), 5.6%.

As to `CCC(=O)Nc1cccc(C2=NOC3(C2)C[C@@H](C(N)=O)N(C(=O)c2cc([N+](=O)[O-])cc([N+](=O)[O-])c2)C3)c1` (stereo not given in full), the inhibition is 9.27%. In the case of `CCC(=O)Nc1cccc(C2=NOC3(C2)C[C@@H](C(N)=O)N(C(=O)COc2ccc(Cl)cc2)C3)c1` (stereo not given in full) it was 1.74%; in that of `C/C=C(\C)C(=O)Nc1cccc(C2=NOC3(C2)C[C@H](C(N)=O)N(C(=O)c2cc([N+](=O)[O-])cc([N+](=O)[O-])c2)C3)c1` (stereo not given in full), 9.79%. `C/C=C(/C)C(=O)Nc1cccc(C2=NOC3(C2)C[C@@H](C(N)=O)N(C(=O)CCCCC)C3)c1` (stereo not given in full): the inhibition was 4.38%.

For `C=C(C)C(=O)N1CC2(CC(c3cccc(NC(=O)COc4ccc(Cl)cc4)c3)=NO2)C[C@@H]1C(N)=O` (stereo not given in full), the inhibition was -2.13%.
